# Assay results from PubChem BioAssay.
# The source made the active and inactive calls.
# Legend:
# [1] = binders of probe aFSTL3 on microarray, primary screen, stem cell growth factor project, biochemical, small-molecule microarray, fluorescence 635/667 (AID 1064); conditions: higher = more signal;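 further: measures binding of the biotinylated anti-FSTL3 antibody to printed compounds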
# [2] = binders from COS7 lysate, DM2A8 probe, primary screen, torsin A project, cell lysate, small-molecule microarray, fluorescence 635/667 (AID 1065); conditions: higher = more signal, COS7 lysate expressing mutant human TOR1A
# [3] = binders of probe aFGF2 on microarray, primary screen, stem cell growth factor project, biochemical, small-molecule microarray, fluorescence 635/667 (AID 1067); conditions: higher = more signal;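 further: measures binding of biotinylated aFGF2 protein to printed compounds on slides; z-score merges feature fluorescence and signal-to-noise across triplicate slides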
# [4] = binders of probe aFGF10 on microarray, primary screen, stem cell growth factor project, biochemical, small-molecule microarray, fluorescence 635/667 (AID 1071); conditions: higher = more signal;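 further: score merges 667 nm spot intensity and signal to noise from triplicate slides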
# [5] = target: Neurogenic locus notch homolog protein 2 (Homo sapiens) (UniProt Q04721); experiment: Notch2 binders on small-molecule microarrays, primary screen, biochemical, small-molecule microarray, 635 nm fluorescence, stem cell growth factors (AID 1073); conditions: Notch2 binding, higher = more signal
# [6] = target: Pro-neuregulin-1, membrane-bound isoform (Homo sapiens) (UniProt Q02297); experiment: NRG1 binders on small-molecule microarrays, primary screen, psychiatric disease protein project, biochemical, small-molecule microarray, fluorescence 635/667 (AID 1075); conditions: NRG1 binding, 635 nm fluorescence, higher = more signal;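 further: score combines 667 nm spot fluorescence with signal to noise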
# [7] = system: Neuregulin-1 EGF-like domain; experiment: binders of neuregulin-1 EGF-like domain, primary screen, biochemical, small-molecule microarray, 635 nm fluorescence (AID 1081); conditions: small-molecule microarray binding, higher = more signal;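 further: binding of the protein to compounds printed on small-molecule microarray slides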
# [8] = FRG1 promoter luciferase signal modulators, primary screen, FRG1 inhibition for FSHD, cell-based, C2C12 myotubes, firefly/Renilla luciferase, luminescence (AID 1084); conditions: higher = more signal, called active from +8 up or from −8 down
# [9] = binders of probe aFST on microarray, primary screen, stem cell growth factor project, biochemical, small-molecule microarray, fluorescence 635/667 (AID 1086); conditions: higher = more signal;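 further: score merges 667 nm fluorescence with signal-to-noise of each printed compound spot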
# [10] = binders of probe aHhip on microarray, primary screen, stem cell growth factor project, biochemical, small-molecule microarray, fluorescence 635/667 (AID 1087); conditions: higher = more signal;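 further: score merges spot fluorescence at 667nm with spot signal to noise ratio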
# [11] = system: PRMT1 (protein arginine N-methyltransferase 1); experiment: PRMT1 binders on small-molecule microarrays, primary screen, biochemical, small-molecule microarray, 635 nm fluorescence (AID 1088); conditions: small-molecule microarray binding, higher = more signal;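 further: binding of Prmt1 protein to compounds spotted on small-molecule microarray slides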
# [12] = yeast growth modulation, basal conditions, primary screen, YJM789 clinical isolate, OD600, 24 h (AID 1089);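 further: growth of clinical yeast isolate S. cerevisiae YJM 789 seeded 1000 cells per well; test concentration not given here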; conditions: S. cerevisiae YJM789 growth, higher = more signal, called active from +8 up or from −8 down
# [13] = fission yeast growth modulation, primary screen, strain 972, OD600, 24 h, no modulator (AID 1090);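 further: basal condition with compound alone and no growth modifier present; test concentration not given here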; conditions: S. pombe 972 growth, higher = more signal, called active from +8 up or from −8 down
# [14] = S. cerevisiae growth modulation with rapamycin, primary screen, strain BY4716, OD600, 96 h (AID 1091); conditions: higher = more signal, called active from +8 up or from −8 down; further: test concentration not given here
# [15] = target: Torsin-1A-interacting protein 2 (Homo sapiens) (UniProt Q8NFQ8); experiment: LULL1 binders on small-molecule microarray, primary screen, cell lysate, human LULL1 lysate, 635/667 nm fluorescence (AID 1092); conditions: hLULL1 lysate binding, 635 nm fluorescence, higher = more signal;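 further: probe is lysate of COS7 cells overexpressing human LULL1; score merges per-feature 667 nm fluorescence with signal-to-noise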
# [16] = E. coli growth modulation, two-sided OD650, primary screen, E. coli filamentation project, strain DRC41, 24 h (AID 1093); conditions: OD650, 24 h, higher = more signal, called active from +8 up or from −8 down;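 further: MC1000 strain lacking acrAB efflux and sulA so SOS filamentation is blocked; test concentration not given here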
# [17] = small-molecule microarray binders of probe aLefty2, primary screen, biochemical, biotinylated probe, 635/667 nm fluorescence (AID 1094); conditions: higher = more signal;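 further: score merges spot fluorescence near 667 nm with spot signal-to-noise ratio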
# [18] = system: Noggin (protein binding on small-molecule microarray); experiment: Noggin binders on small-molecule microarray, primary screen, biochemical, 635/667 nm fluorescence (AID 1095); conditions: 635 nm fluorescence, higher = more signal;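 further: score merges 667 nm feature fluorescence with signal to noise over triplicate slides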
# [19] = target: Neurogenic locus notch homolog protein 3 (Homo sapiens) (UniProt Q9UM47); experiment: NOTCH3 binders on small-molecule microarray, primary screen, biochemical, 635/667 nm fluorescence (AID 1096); conditions: NOTCH3 binding, 635 nm fluorescence, higher = more signal
# [20] = small-molecule microarray binders of probe aEGFR, primary screen, biochemical, biotinylated probe, 635/667 nm fluorescence (AID 1097); conditions: higher = more signal;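 further: probe is a biotinylated anti-EGFR antibody binding compounds printed on slides; score combines fluorescence near 667 nm and signal to noise of each spot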
# Sequence of Neurogenic locus notch homolog protein 2 (Homo sapiens) (Q04721 whole entry, looked up, canonical isoform): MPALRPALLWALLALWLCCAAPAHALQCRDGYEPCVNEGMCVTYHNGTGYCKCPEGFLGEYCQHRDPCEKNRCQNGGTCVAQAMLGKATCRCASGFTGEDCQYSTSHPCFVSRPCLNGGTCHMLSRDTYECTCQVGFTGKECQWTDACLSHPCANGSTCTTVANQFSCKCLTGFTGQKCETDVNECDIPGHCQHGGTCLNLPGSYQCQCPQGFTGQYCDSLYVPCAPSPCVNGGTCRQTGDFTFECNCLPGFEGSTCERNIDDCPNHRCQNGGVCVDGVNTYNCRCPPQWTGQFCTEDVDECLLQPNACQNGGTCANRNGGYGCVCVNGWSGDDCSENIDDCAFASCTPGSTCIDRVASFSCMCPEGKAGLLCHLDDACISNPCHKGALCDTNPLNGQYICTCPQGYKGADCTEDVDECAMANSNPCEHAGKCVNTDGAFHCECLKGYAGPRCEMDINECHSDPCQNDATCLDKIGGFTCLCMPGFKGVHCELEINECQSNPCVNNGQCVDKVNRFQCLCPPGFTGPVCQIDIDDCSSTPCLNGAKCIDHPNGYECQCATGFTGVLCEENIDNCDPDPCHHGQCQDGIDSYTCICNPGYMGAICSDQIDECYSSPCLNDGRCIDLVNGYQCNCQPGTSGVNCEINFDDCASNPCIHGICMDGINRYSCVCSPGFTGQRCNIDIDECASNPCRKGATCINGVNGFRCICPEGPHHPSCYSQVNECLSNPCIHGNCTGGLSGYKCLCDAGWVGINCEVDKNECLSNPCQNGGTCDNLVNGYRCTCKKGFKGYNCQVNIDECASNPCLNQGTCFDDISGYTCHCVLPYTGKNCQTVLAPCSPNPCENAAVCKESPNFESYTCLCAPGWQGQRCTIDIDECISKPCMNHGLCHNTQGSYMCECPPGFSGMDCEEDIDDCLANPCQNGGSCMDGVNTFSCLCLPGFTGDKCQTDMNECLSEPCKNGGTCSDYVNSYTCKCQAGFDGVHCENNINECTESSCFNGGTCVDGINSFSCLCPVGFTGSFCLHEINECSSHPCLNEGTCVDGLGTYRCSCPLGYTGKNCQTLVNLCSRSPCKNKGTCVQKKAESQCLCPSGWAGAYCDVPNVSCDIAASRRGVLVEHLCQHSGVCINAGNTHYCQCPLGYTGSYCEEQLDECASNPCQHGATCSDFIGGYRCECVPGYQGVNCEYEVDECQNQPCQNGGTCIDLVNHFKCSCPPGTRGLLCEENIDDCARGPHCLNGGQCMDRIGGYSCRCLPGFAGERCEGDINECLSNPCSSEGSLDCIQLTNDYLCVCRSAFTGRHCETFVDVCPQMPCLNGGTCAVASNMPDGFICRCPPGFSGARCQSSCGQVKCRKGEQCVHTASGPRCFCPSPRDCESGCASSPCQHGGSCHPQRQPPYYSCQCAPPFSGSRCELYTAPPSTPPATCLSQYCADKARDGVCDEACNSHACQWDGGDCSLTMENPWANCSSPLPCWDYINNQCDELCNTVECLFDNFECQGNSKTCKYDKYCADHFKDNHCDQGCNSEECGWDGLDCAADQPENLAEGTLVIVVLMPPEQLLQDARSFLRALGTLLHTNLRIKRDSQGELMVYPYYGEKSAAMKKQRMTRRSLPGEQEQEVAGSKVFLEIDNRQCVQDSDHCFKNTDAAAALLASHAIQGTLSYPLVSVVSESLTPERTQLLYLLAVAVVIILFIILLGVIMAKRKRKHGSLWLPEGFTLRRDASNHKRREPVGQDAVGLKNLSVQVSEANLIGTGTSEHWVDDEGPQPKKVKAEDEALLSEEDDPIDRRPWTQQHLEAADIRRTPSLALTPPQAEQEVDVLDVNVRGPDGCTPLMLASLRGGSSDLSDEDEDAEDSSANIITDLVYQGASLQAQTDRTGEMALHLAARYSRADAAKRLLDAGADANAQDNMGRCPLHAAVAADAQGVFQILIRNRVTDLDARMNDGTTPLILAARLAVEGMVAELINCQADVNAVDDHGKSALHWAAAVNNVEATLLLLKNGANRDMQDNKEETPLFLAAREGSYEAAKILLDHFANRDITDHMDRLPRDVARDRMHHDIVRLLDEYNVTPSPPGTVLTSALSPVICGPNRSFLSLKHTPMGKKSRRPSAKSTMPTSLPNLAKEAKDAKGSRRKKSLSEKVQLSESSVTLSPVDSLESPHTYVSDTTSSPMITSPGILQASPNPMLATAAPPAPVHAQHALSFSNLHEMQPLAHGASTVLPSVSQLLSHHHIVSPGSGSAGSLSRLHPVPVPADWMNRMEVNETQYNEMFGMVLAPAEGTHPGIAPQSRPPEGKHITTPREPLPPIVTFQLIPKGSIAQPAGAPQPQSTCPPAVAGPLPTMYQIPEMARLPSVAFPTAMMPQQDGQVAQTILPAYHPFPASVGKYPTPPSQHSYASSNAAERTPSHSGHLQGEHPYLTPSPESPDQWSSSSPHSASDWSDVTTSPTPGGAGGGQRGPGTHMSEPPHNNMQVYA
# Sequence of Neurogenic locus notch homolog protein 3 (Homo sapiens) (Q9UM47 whole entry, looked up): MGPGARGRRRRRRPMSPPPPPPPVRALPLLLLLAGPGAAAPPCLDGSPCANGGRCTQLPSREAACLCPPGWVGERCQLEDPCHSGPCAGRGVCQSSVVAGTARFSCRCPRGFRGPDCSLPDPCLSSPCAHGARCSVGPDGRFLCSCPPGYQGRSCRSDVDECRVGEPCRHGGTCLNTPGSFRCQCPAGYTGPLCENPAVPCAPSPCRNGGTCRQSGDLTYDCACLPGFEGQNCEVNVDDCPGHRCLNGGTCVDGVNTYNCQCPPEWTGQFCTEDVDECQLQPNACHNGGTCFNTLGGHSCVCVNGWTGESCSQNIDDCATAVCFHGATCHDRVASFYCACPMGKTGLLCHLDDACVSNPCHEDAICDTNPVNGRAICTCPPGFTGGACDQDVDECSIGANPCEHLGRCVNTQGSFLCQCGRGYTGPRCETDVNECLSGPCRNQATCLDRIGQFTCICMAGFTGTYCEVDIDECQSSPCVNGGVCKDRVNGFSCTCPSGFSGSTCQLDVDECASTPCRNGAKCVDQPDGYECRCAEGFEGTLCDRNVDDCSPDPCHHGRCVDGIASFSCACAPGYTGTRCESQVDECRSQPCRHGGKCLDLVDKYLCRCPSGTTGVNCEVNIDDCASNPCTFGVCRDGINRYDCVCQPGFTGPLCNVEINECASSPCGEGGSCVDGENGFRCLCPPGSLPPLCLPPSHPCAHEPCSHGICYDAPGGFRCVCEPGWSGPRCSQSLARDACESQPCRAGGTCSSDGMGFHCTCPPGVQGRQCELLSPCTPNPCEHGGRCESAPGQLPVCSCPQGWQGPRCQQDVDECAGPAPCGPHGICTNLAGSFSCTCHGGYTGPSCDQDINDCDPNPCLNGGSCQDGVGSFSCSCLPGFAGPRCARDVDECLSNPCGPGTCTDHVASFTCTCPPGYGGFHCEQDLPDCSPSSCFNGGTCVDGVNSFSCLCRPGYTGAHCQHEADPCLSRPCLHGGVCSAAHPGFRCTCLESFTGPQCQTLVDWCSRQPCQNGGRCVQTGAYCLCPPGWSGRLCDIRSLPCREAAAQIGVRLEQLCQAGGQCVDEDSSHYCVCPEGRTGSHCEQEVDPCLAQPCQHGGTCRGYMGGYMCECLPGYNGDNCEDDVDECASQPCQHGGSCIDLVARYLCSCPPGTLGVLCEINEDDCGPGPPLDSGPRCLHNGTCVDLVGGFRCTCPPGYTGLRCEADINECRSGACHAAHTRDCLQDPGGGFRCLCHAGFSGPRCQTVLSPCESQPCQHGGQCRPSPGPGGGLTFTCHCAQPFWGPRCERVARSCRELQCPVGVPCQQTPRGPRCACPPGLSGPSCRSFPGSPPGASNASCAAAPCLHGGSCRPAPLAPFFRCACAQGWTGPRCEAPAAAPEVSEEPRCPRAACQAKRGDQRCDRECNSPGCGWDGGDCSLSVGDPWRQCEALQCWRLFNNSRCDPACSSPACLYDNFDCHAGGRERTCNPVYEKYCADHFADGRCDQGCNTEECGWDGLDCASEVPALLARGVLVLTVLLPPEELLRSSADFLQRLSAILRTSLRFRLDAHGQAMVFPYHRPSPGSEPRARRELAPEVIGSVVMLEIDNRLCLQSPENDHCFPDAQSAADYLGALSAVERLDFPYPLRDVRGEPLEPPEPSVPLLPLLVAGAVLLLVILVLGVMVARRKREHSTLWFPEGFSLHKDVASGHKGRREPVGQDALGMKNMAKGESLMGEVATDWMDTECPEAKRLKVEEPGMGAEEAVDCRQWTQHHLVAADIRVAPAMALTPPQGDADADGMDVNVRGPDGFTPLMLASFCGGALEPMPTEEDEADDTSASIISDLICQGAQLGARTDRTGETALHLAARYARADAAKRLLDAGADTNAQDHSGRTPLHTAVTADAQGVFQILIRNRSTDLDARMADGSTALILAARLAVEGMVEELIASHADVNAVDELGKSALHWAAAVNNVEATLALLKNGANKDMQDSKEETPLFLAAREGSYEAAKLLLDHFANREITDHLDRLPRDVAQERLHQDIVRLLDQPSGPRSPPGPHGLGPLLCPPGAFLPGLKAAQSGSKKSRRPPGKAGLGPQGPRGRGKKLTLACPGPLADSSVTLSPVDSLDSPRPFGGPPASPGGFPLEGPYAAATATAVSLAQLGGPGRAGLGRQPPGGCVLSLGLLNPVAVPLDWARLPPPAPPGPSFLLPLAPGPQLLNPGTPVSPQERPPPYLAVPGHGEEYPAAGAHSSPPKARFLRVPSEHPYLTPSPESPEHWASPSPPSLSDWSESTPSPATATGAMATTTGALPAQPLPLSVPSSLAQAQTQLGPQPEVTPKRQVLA
Compound,composite z-score [1],composite z-score [2],composite z-score [3],composite z-score [4],composite z-score [5],composite z-score [6],composite z-score [7],z-score [8],composite z-score [9],composite z-score [10],composite z-score [11],z-score [12],z-score [13],z-score [14],composite z-score [15],z-score [16],composite z-score [17],composite z-score [18],composite z-score [19],composite z-score [20]
COCCCNC(=O)[C@]1(Cc2ccccc2N=[N+]=[N-])N=C(c2ccc(OCCCO)cc2)O[C@@H]1c1ccccc1,0.522,1,0.286,0.232,1.4,1.73,1.27,-2.74 (inactive),1.14,0.547,1.46,-1.51 (inactive),-0.982 (inactive),2.48 (inactive),3.23,1.1 (inactive),0.692,-0.0042,0.901,0.377
COCCCNC(=O)[C@]1(Cc2ccccc2CN=[N+]=[N-])N=C(c2ccc(OCCCO)cc2)O[C@@H]1c1ccccc1N=[N+]=[N-],1.19,0.694,0.359,0.425,1.43,0.527,1.11,-0.881 (inactive),0.762,0.0623,0.772,-0.499 (inactive),1.07 (inactive),4.98 (inactive),2.27,1.11 (inactive),0.862,0.0289,-0.217,0.371
CCc1cccc(NC(=O)O[C@H]2[C@H](OC(=O)Nc3ccccc3-c3ccccc3)[C@H](OC(=O)Nc3ccccc3-c3ccccc3)[C@@H](OC)O[C@@H]2CO)c1,-0.189,0.42,0.155,0.576,1.54,1.48,1.11,-0.714 (inactive),1.14,-0.214,1.55,1.95 (inactive),1.31 (inactive),0.423 (inactive),2.91,-1.08 (inactive),0.229,1.48,1.05,-0.0232
CC[C@@H]1C=C(C(=O)O)[C@H](c2cccc(Cl)c2)N1S(=O)(=O)c1ccc(C)cc1,0.0801,0.969,0.0263,0.516,1.36,1.27,0.855,-1.53 (inactive),0.177,0.0424,0.877,-0.848 (inactive),-0.874 (inactive),-0.177 (inactive),3.5,-0.944 (inactive),0.0595,-0.791,-0.118,-0.128
COC(=O)C(CC#Cc1ccc2c(c1)[C@]1(C(=O)N2)[C@H](C(=O)N2CCN(c3ncccn3)CC2)[C@H]2C(=O)O[C@H](c3ccccc3)[C@H](c3ccccc3)N2[C@@H]1c1ccc(O)cc1)C(=O)OC,2.65,0.987,0.374,1.01,1.53,1.44,1.31,1.41 (inactive),2.24,0.102,1.53,1.04 (inactive),1.1 (inactive),0.183 (inactive),3.25,-0.333 (inactive),0.759,1.73,1.01,1.05
